Screening results deposited in PubChem by several laboratories.
PAX8 reporter: PAX8 transcriptional activity inhibition. AID 652154. inhibition, % at 12.6 µM. RMG-I TPO-luciferase reporter, SteadyGlo, 24 h. 360,000 compounds, 1.2% hits;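 active = mean replicate inhibition at least 60% with every replicate also reaching 60%; inconclusive = only one of the two criteria is met; inactive = mean below 60% and not all replicates reaching 60%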;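 also: luciferase light reporting Pax8 driven TPO promoter activity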
HIF-2a inh: HIF-2a inhibition; 360,000 compounds, 0.72% hits; 786-0 RCC cells HIF-2a reporter, luciferase luminescence, overnight; inhibition, % at 18.8 µM; AID 624352;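 active = inhibition of the luminescence signal of 40% or more relative to plate controls, in a single-dose primary screen at 18.75 µM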
EWS-Fli inh: EWS/Fli transcriptional activity inhibition; A673 NR0B1-luciferase reporter, viability-normalised; inhibition, % at 12.6 µM; 350,000 compounds, 0.67% hits;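 active = mean inhibition of at least 50% after viability correction, with every replicate also passing that limit; inconclusive = mean reaches 50% but only one of two replicates passes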;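 also: firefly luciferase signal divided by Alamar Blue viability fluorescence both relative to DMSO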
CF NFkB block: cystic fibrosis NF-kB activation inhibition. KKLEB NF-kB-GFP reporter, PAF-induced, GFP fluorescence overnight. inhibition, % at 5 µM. 360,000 compounds, 0.86% hits;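 active = at least 50% inhibition at 5 µM, scaled per plate between neutral and stimulator controls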;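 also: PAF is a Pseudomonas aeruginosa culture filtrate used as stimulus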
KKLEB tox: reduces viability of KKLEB cystic fibrosis airway cells | KKLEB CF airway cells viability, ATPlite luminescence, overnight; hits give low values; cells stimulated with P. aeruginosa culture filtrate | activity change (cytotoxicity), % at 5 µM | 360,000 compounds, 0.36% hits;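 active = corrected activity change at or below -50% at 5 µM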
Of the large screens only hits and unclear results are named; the others gave an inactive call. This is a sample that favours compounds with a hit; in the whole collection about 2.1% have one here.

C[C@@H]1CN([C@H](C)CO)C(=O)c2cccc(NC(=O)c3cnccn3)c2O[C@H]1CN(C)S(=O)(=O)c1ccccc1	none (no result: HIF-2a inh, CF NFkB block, KKLEB tox)
C[C@H](CO)N1C[C@H](C)[C@@H](CN(C)Cc2ccc(Oc3ccccc3)cc2)OCc2ccccc2-c2c(n(C)c3ccccc23)C1=O	PAX8 reporter 88.8 (no result: HIF-2a inh, CF NFkB block, KKLEB tox)
CC1=NN(c2nc3ccccc3[nH]2)C(=O)C1Cc1ccccc1 (stereo unspecified)	CF NFkB block 51, KKLEB tox -52 (no result: PAX8 reporter, EWS-Fli inh)
CCC(=O)N1CCN(c2nc(CC)nc3sc4c(c23)CCCC4)CC1	none
COc1ccc2c3c([nH]c2c1)[C@@H](CO)N(C(=O)Nc1cccc(F)c1)CC31CCN(S(=O)(=O)c2cccc(C)c2)CC1	PAX8 reporter 95.9 (no result: HIF-2a inh, CF NFkB block, KKLEB tox)
C[C@@H]1CN([C@@H](C)CO)S(=O)(=O)c2ccc(-c3cccc(C#N)c3)cc2O[C@@H]1CN(C)C	none (no result: HIF-2a inh, CF NFkB block, KKLEB tox)
C[C@H]1CN([C@@H](C)CO)C(=O)c2c(c3ccccc3n2C)-c2ccccc2CO[C@H]1CN(C)S(=O)(=O)c1ccc([N+](=O)[O-])cc1	PAX8 reporter 91.1 (no result: HIF-2a inh, CF NFkB block, KKLEB tox)
C[C@@H]1CN([C@@H](C)CO)S(=O)(=O)c2ccc(C#CC3CCCC3)cc2O[C@H]1CN(C)Cc1cccnc1	PAX8 reporter 84 (no result: HIF-2a inh, CF NFkB block, KKLEB tox)
CCn1c(=O)c([N+](=O)[O-])c(NCCN(C)C)c2ccccc21	none
CCN1C(=O)[C@@H]2[C@@H](c3ccc(-c4ccc(Cl)c(Cl)c4)c(OC)c3)N3CCC[C@@]3(C(=O)OC)[C@@H]2C1=O	PAX8 reporter 70
C[C@@H]1CN([C@H](C)CO)C(=O)c2c(c3ccccc3n2C)-c2ccccc2CO[C@H]1CN(C)S(=O)(=O)c1ccc(F)cc1	none (no result: PAX8 reporter, HIF-2a inh, CF NFkB block, KKLEB tox)
Cc1noc(C)c1NC(=O)Nc1cccc2c1O[C@H](CN(C)S(=O)(=O)c1ccccc1)[C@H](C)CN([C@@H](C)CO)C2=O	none (no result: HIF-2a inh, CF NFkB block, KKLEB tox)
COCCNC(=O)c1cc2c(c(-c3cccc(-c4cccc(F)c4)c3)n1)[C@H](CCO)N(S(=O)C(C)(C)C)C2 (stereo partly specified)	PAX8 reporter 62 (no result: HIF-2a inh, CF NFkB block, KKLEB tox)
C[C@@H]1CCCCO[C@H](CN(C)C(=O)C2CCCCC2)[C@@H](C)CN([C@@H](C)CO)C(=O)c2cc(NC(=O)NC3CCCCC3)ccc2O1	none (no result: HIF-2a inh, CF NFkB block, KKLEB tox)
COc1cc(C2C(C#N)=C(N)Oc3cc(O)ccc32)cc(OC)c1OC (stereo unspecified)	none (no result: PAX8 reporter, EWS-Fli inh)
C[C@H](CO)N1C[C@H](C)[C@H](CN(C)Cc2ccc(-c3ccccc3)cc2)Oc2ccc(NC(=O)Cn3cnnn3)cc2CC1=O	none (no result: HIF-2a inh, CF NFkB block, KKLEB tox)
Cc1noc(C)c1S(=O)(=O)Nc1ccc2c(c1)C(=O)N([C@@H](C)CO)C[C@@H](C)[C@H](CN(C)C(=O)Nc1ccc(C(F)(F)F)cc1)OCCCC[C@@H](C)O2	PAX8 reporter 66 (no result: HIF-2a inh, CF NFkB block, KKLEB tox)
O=C(CCN1C(=O)/C(=C\c2ccccc2F)SC1=S)N1CCOCC1	none
C[C@@H]1CCCCO[C@@H](CN(C)Cc2ccc(C(F)(F)F)cc2)[C@@H](C)CN([C@H](C)CO)C(=O)c2cc(NC(=O)Cc3ccccc3)ccc2O1	none (no result: HIF-2a inh, CF NFkB block, KKLEB tox)
COc1ccc2c3c(n(C)c2c1)[C@H](CO)N(C(=O)C1CCC1)CC31CCN(Cc2cccc(F)c2)CC1	PAX8 reporter 60 (no result: HIF-2a inh, CF NFkB block, KKLEB tox)
O=C(COc1ccc(/C=N/NC(=O)c2cc3ccccc3o2)cc1Br)Nc1ccccc1	CF NFkB block 50.9, KKLEB tox -50.7 (no result: PAX8 reporter, EWS-Fli inh)
COc1ccc(S(=O)(=O)N2CC[C@@H]3[C@@H](CO)Nc4ccc(-c5cccc(C#N)c5)cc4[C@@H]32)cc1	EWS-Fli inh 54 (no result: HIF-2a inh, CF NFkB block, KKLEB tox)
C[C@H](O)[C@@H]1CN2CCc3ccc(-c4ccc5c(c4)OCO5)cc3[C@@H]2C[C@@H]1N(C)C(=O)NC1CCCCC1	none (no result: HIF-2a inh, CF NFkB block, KKLEB tox)
C/C(=N\NC(=O)c1c([N+](=O)[O-])c(C)nn1C)c1ccc(NC(=O)C2CCCC2)cc1	EWS-Fli inh 52.1
FC(F)(F)c1nc2ccccc2n2c(-c3ccc(Cl)cc3Cl)nnc12	none (no result: PAX8 reporter, EWS-Fli inh)
COc1cc(N)c(C(=O)c2nccc3cc(OC)c(OC)cc23)cc1OC	none
O=C(Nc1ccc2c(c1)OCCO2)c1ccc(NC(=O)C2CCCO2)cc1 (stereo unspecified)	HIF-2a inh 57.7 (no result: EWS-Fli inh)
